Laboratory results as given in PubChem BioAssay (Tox21).
Values joined by “and” are separate entries in the source; they are usually repeats but may differ in a detail not shown here. Equal values may be shown once. Inconclusive results are not listed. Some compounds were tested as several samples or in several runs, with calls that do not always agree. Active and inactive are the calls of the source. Unless noted, calls follow the shape of the dose curve; as a rule, active = well fitted curve in the direction sought with a large enough effect in the repeat runs; inconclusive = weak or mixed curves; inactive = no such curve, though single readings can be large; an effect the other way counts as inactive or inconclusive.

Assays:
[1] = qHTS assay for small molecules that induce genotoxicity in human embryonic kidney cells expressing luciferase-tagged ATAD5 (AID 651632); also: nearly all actives have a fitted effect of over 15% in size
Method in brief: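 A rise in luciferase signal from ATAD5-tagged HEK293T cells marks genetic stress. Cells were exposed to compounds for 16 hr at 37C, 5% CO2, then luciferase was quantified after a 30 min room-temperature incubation with Amplite.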

[2] = qHTS assay for small molecule agonists of the p53 signaling pathway - cell viability (AID 651633; calls by dose curve; also: nearly all actives have a fitted effect of over 30% in size; also: potency is read from the fitted curve at half-maximal effect)
Method in brief: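 p53RE-bla cells were treated with compound for 16 hours at 37 C. Cytotoxicity was then measured as CellTiter-Glo luminescence after 30 min at room temperature.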

[3] = qHTS assay for small molecule disruptors of the mitochondrial membrane potential - cell viability (AID 720634; calls by dose curve; also: nearly all actives have a fitted effect of over 20% in size; also: potency is read from the fitted curve at half-maximal effect)
Method in brief: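 Cytotoxicity was quantified from ATP content by CellTiter-Glo luminescence in the same wells as the MMP dye read-out. HepG2 (2,000 cells/well) were plated overnight and exposed to compounds for 1 hr at 37 C.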

[4] = qHTS assay for small molecule disruptors of the mitochondrial membrane potential (AID 720635); also: potency is read from the fitted curve at half-maximal effect
Method in brief: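 HepG2 cells exposed to compound 1 hr at 37C, then Mito-MPS dye 30 min. Ratio read of aggregate (540/590 nm) versus monomer (490/535 nm) fluorescence.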

[5] = qHTS assay to test for compound auto fluorescence at 590 nm (red) in HepG2 cells (AID 720674)
Method in brief: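 HepG2 cells, 2,000 per well in MEM with 10% FBS, attached overnight at 37 C, then got 23 nL compound or DMSO. After 1 hr at 37 C, 5% CO2, red fluorescence was read at 540/590 nm against Rose Bengal sodium as reference.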

[6] = qHTS assay to test for compound auto fluorescence at 535 nm (green) in HepG2 cells (AID 720675)
[7] = qHTS assay to test for compound auto fluorescence at 460 nm (blue) in HEK293 cells (AID 720678)
Method in brief: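 Triamterene serves as the blue fluorophore standard. Compound signal at 405/460 nm is read in HEK293 wells (2,000 cells, 10% dialyzed FBS) after overnight treatment at 37C.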

[8] = qHTS assay to test for compound auto fluorescence at 590 nm (red) in HEK293 cells (AID 720679)
Method in brief: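 We plated HEK293 cells in 10% dialyzed FBS medium, let them adhere for 4-5 hr, then added 23 nL compound. Overnight at 37C and 5% CO2 preceded fluorescence measurement at 540/590nm.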

[9] = qHTS assay for small molecules that induce genotoxicity in human embryonic kidney cells expressing luciferase-tagged ATAD5 - cell viability (AID 651634; calls by dose curve; also: nearly all actives have a fitted effect of over 25% in size)
Method in brief: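 Cytotoxicity counter-readout: after 15.5 hr compound treatment at 37C, live-cell protease activity in ATAD5-luciferase HEK293T cells measured by CellTiter-Fluor fluorescence, 30 min development at 37C.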

Measured: Potency

O=C(O)CF
not listed: [9]
inactive: all other assays above

CC(C)COC(=O)c1ccccc1C(=O)OCC(C)C
active: [4] 68.6 µM
not listed: [9]
inactive: all other assays above

C[N+](C)(C)CC(=O)O
not listed: [4] | [9]
inactive: all other assays above

CC(C)(c1ccc(OCC2CO2)cc1)c1ccc(OCC2CO2)cc1 (stereo not given)
active: [2] 61.9 µM and 61.1 µM
inactive: [1] | [5] | [6] | [7] | [8]

CCCCCCCCCc1ccc(O)cc1
active: [3] 17.4 µM | [4] 6.18 µM
not listed: [2] | [9]
inactive: all other assays above

ClC(Cl)=C(Cl)C(Cl)=C(Cl)Cl
not listed: [3] | [9]
inactive: all other assays above

CC(C)(c1ccccc1)c1ccc(O)cc1
active: [4] 3.04 µM and 3.86 µM
48.2 µM (active) and inactive: [3]
not listed: [2]
inactive: all other assays above

COP(=S)(OC)SCn1nnc2ccccc2c1=O
not listed: [3] | [4] | [9]
inactive: all other assays above

N#Cc1cccnc1
not listed: [9]
inactive: all other assays above

N#Cc1nn(-c2c(Cl)cc(C(F)(F)F)cc2Cl)c(N)c1S(=O)C(F)(F)F (stereo not given)
active: [4] 5.31 µM and 1.54 µM
not listed: [3] | [9]
inactive: all other assays above

CCOP(=O)(O)OCC (tested in a mixture with another compound)
inactive and 60.6 µM (active): [2] | [3]
active: [4] 24.1 µM
not listed: [9]
inactive: all other assays above
